# Screening results from PubChem.
# Compounds with a hit are over-represented: about 4.7% of the library has one in this group of screens.
# TRHR agonist = agonists of human TRH receptor | actives 0.18% (n = 360,000) | P34981 | activation, % at 2 µM | AID 493084 | TRHR cells, calcium flux fluo-8, FDSS agonist mode; note: 0% is about no effect
# Target sequence (P34981 whole entry, looked up): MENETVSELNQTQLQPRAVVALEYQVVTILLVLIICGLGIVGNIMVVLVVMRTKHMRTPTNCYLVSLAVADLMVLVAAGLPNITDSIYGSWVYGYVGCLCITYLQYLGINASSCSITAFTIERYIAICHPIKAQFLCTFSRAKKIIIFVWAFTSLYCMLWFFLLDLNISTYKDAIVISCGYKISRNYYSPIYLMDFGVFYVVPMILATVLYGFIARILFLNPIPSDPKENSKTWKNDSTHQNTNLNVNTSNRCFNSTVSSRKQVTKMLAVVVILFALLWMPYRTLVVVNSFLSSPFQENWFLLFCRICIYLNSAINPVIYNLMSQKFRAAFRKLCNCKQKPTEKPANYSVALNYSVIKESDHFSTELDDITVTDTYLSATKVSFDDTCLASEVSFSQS
#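 Steps: seed TRHR cells overnight; add fluo-8 no-wash Ca dye, RT 30 min–1.5 h; record 10 s baseline; pin-transfer compounds; monitor fluorescence 1 cycle/s for the agonist window. Calcium increases flag candidate agonists.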
# D1 antag = blocks dopamine activation of the human D1 receptor. P21728. activity change, negative = inhibition, % at 10 µM. HEK293 TREx D1 cells, calcium flux, dopamine EC80; stronger effect = lower value. actives 3.2% (n = 360,000); in the data active = activity change below about -30%; note: % is set by controls: 0 for no effect and ±100 for the full control effect
#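 Cells carrying a force-coupled, tetracycline-inducible human D1 receptor report calcium flux. Each well gets a 10 s baseline, compound with 180 s monitoring, then an EC80 dopamine stimulus with a second 180 s kinetic read.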
# TRHR PAM = allosterically enhances the human TRH receptor | actives 0.66% (n = 360,000) | TRHR cells, fluo-8 calcium fluorescence, EC20 TRH enhancement | enhancement, % at 2 µM | P34981 | AID 493056; in the data active = enhancement above about 30%; note: 0% is about no effect
#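 Enhancer read-out: after compound pinning and an initial kinetic agonist-mode read, an EC20 of TRH (10 nM final) was injected and fluo-8 calcium signal (Ex 480/Em 530) followed at 1 s/cycle for 100 cycles in TRHR-expressing cells.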
# D1 potentiator = enhances dopamine response at the human D1 receptor. HEK293 TREx D1 cells, calcium flux, dopamine EC20 potentiation. actives 0.036% (n = 360,000). AID 504651. P21728. potentiation, % at 10 µM; in the data active = potentiation above about 30%; note: 0% is about no effect
# D1 ag = agonists of human D1 dopamine receptor | P21728 | HEK293 T-REx D1 cells, calcium flux, agonist mode | activation, % at 2 µM | actives 1% (n = 360,000); note: 0% is about no effect
#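 Tetracycline-induced HEK293 TREx D1 cells, force-coupled to calcium signalling, were dye-loaded with a no-wash calcium kit. Compound was pin-added after a 10 s baseline. Fluorescence was read kinetically at 1 cycle/s for 180 s, with calcium rises flagged as agonism.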
# * = called active by the depositor; / = no result shown. Cut-off read from the data, not from the text of the source, unless noted: active = activation above about 30%; inactive = the rest.
SMILES,TRHR agonist,D1 antag,TRHR PAM,D1 potentiator,D1 ag
CCN(C(=O)c1cccn(Cc2cccc(Cl)c2)c1=O)c1ccccc1,0,-3,-2,-5,1
O=C(CN(Cc1ccccc1)C(=O)CCl)c1cccc(Br)c1,0,-8,0,-6,2
Nc1ccccc1OCCOc1ccccc1N,-1,-4,6,4,2
Cc1ccc(CNC(=O)c2cc3c(=O)n(Cc4cccnc4)ccc3nc2C)cc1,0,4,-2,-4,1
Cc1ccc(S(=O)(=O)N(C)c2ccc(OCc3cccc(C)c3)cc2)cc1,3,12,-8,-1,38*
CCCCCCc1cc2cc(C(=O)NCc3ccccc3)c(=N)oc2cc1O,18,-20,-2,3,3
Cc1ccccc1NC(=O)c1sc2nc(N3CCOCC3)c3c(c2c1N)CC(C)(C)OC3,0,1,-8,-4,0
CC(C)OCCCNC(=O)CN1C(=O)COc2ccc(S(=O)(=O)N3CCOCC3)cc21,0,8,-9,-3,0
COc1cccc(NC(=O)c2ccccc2-c2nc(-c3ccccc3)no2)c1,0,-16,1,-8,3
COc1c(O)cc2oc(-c3ccc(O)cc3)cc(=O)c2c1O,-1,-21,-2,-7,2
O=C1c2ccccc2C(Nc2cccnc2)N1Cc1ccccc1 (stereo not drawn),0,-8,2,-2,1
COc1ccc(-c2cc(C(=O)OCC(=O)Nc3ccc4c(c3)OCO4)c3ccccc3n2)cc1,1,-14,-5,-8,2
COc1ccccc1CCNC(=O)Cc1c(C)c2ccc(O)cc2oc1=O,-1,-21,1,0,-1
COc1ccccc1NC(=O)Cn1c(=O)n(-c2cccc(Cl)c2)c(=O)c2c1c1cc(C)ccc1n2C,0,-4,-4,3,48*
CN1N=C(/C=C/c2ccccc2)CCC1=O,1,2,-1,3,2
O=C(NCCN1CCN(c2cccc(Cl)c2)CC1)Nc1ccccc1,0,-6,11,-4,7
CCOC(=O)c1cnc2ccc(OCC)cc2c1NCc1ccccc1,0,-32*,5,-11,11
Cc1ccccc1CS(=O)(=O)Cc1ccc(C(=O)NCCc2ccc(Cl)cc2)o1,-1,-7,1,-1,12
O=C(Nc1ccc(Cl)cc1)c1cc2c(cc1O)[nH]c1ccccc12,3,-38*,-8,-10,19
CN(C(=O)COC(=O)COc1ccc2c(c1)CCC2)c1c(N)n(Cc2ccccc2)c(=O)[nH]c1=O,1,-31*,11,-6,1
O=C(CSCc1c(F)cccc1F)Nc1ccccc1,0,-74*,0,-12,1
COc1ccccc1N1CCN(Cc2cc3c(cc2O)OCO3)CC1,1,-37*,-7,-8,3
COc1ccc2c(Cl)c(-c3nnc(SCC(=O)c4ccccc4)n3C)sc2c1,0,-43*,-5,-5,4
CN(NC(=O)Nc1ccc(Cl)cc1)c1c(Cl)c(Cl)nn1C,-1,-40*,0,-3,10
CCNC(=S)NNC(=O)c1cc(-c2cc(C)ccc2C)nc2ccccc12,-1,-31*,10,-3,2
SMILES,TRHR agonist,D1 antag,TRHR PAM,D1 potentiator,D1 ag
CCc1cc(C(=O)OC)c(NC(=O)CN2CCN(C(=O)c3ccco3)CC2)s1,-2,-47*,-6,3,116*
CSc1ccc(/C=C/C(=O)OCC(=O)N2CCN(S(=O)(=O)c3ccc(C)cc3C)CC2)cc1,1,-33*,-4,-3,12
CN(c1ccccc1)S(=O)(=O)c1cccc(NC(=O)c2cc(=O)c3ccccc3o2)c1,0,-34*,-1,-6,4
COc1ccc(CCNC(=O)c2ccc3c(c2)CCN3S(=O)(=O)c2ccc(C)cc2)cc1OC,-1,-5,0,-1,1
Cc1oc2c(C)c(O)ccc2c(=O)c1-c1cnn(-c2ccccc2)c1,0,-37*,-7,2,1
COc1ccc2c(c1)c1c(c(=O)n(Cc3ccccc3)c(=O)n1CC(=O)Nc1ccc(C)cc1C)n2C,-1,-65*,3,-1,-1
Cc1cccc(NS(=O)(=O)c2cccc(C(=O)Nc3cccc(C(=O)O)c3)c2)c1,0,-22,0,6,9
